Only some compounds are listed: those with a hit (about 3.5% of all), similar ones and a draw of the others.
BoNT F protease: BoNT/F light chain protease inhibitors, primary screen, biochemical, flow cytometry, MLPCN library | Multiplex microsphere protease cleavage assay | AID 588497, 2011 | Botulinum neurotoxin type F light chain protease (Clostridium botulinum) | hit rate 0.22% among 360,000 | inhibition, % at 10 µM; in the data active = inhibition above about 35%, passing the limit was not always enough; inconclusive = no clear call, values can overlap the other calls; also: plate controls were buffer without enzyme for full effect and enzyme alone for no effect
Anthrax LF prot: Bacillus anthracis LF protease inhibitors, primary screen, biochemical, multiplex microsphere, MLPCN library; multiplex microsphere protease cleavage assay; AID 588501, 2011; Lethal factor (Bacillus anthracis), P15917; hit rate 0.12% among 360,000; inhibition, % at 10 µM; also: plate controls were buffer without enzyme for full effect and enzyme alone for no effect
BoNT-A LC inh2: BoNT/A light chain protease inhibitors, primary screen, biochemical, flow cytometry, MLPCN library. inhibition, % at 10 µM. AID 588499, 2011. hit rate 0.17% among 360,000. multiplex microsphere protease substrate cleavage; also: plate controls were buffer without enzyme for full effect and enzyme alone for no effect
Bead autofluor: compound fluorescence in toxin protease inhibitor counterscreen; hit rate 3.1% among 360,000; compound autofluorescence counterscreen, microsphere flow cytometry; active compounds read high; fluorescence intensity (no concentration beside the values); AID 624483; in the data active = fluorescence intensity above about 16000; inconclusive = no clear call, values can overlap the other calls
An asterisk follows results filed as active; ? = inconclusive. Rule as the data show it, unless noted: active = inhibition above about 30%; inconclusive = no clear call, values can overlap the other calls; inactive = below that.

SMILES	BoNT F protease	Anthrax LF prot	BoNT-A LC inh2	Bead autofluor
C=CC[C@H]1C=C[C@@H](C(C(=O)OC)C(=O)OC)CN1C(C)=O	-3	-4	-1	3747
Cn1cc(C2N3CC4(C)CN2CC(C)(C3)C4=O)c2ccccc21 (stereo not drawn)	-2	-5	-1	5188
CCOC(=O)C(=O)Nc1ccccc1C(=O)OCC	-6	-2	-2	3848
CC1CCCN(C(=O)C(=O)c2cn(CC(=O)N3CCCCCC3)c3ccccc23)C1 (stereo not drawn)	13	28	35*	7036
CC(C)Nc1nc(NC(C)C)nc(C(N)=O)n1	-4	0	0	16247*
CC(=O)OC1CC(C)N(C(=O)c2ccccc2)c2ccc(C)cc21 (stereo not drawn)	-8	-2	-5	25080*
O=C(Cn1nnc(-c2ccccc2)n1)NCc1ccco1	5	3	0	2728
CCOC(=O)C(C)C1(O)c2ccccc2-c2ncccc21 (stereo not drawn)	-8	-2	?	23373*
Cc1c(NS(C)(=O)=O)c(=O)n(-c2ccccc2)n1C	-11	-3	-1	3673
CCc1ccc(S(=O)(=O)N2CCCC(N3CCN(c4ccc(OC)cc4)CC3)C2)cc1 (stereo not drawn)	-4	1	-2	6190
O=C(Nc1ccccc1)N1CCn2c1nc1ccccc12	-3	-2	-1	4462
Cc1cccc(-n2c(=O)c(C#N)cc3c(=O)n4ccccc4nc32)c1	1	0	?	20190*
COc1cccc(CN(C)C(=O)c2ccc(S(=O)(=O)Nc3ccccc3C)cc2)c1OC	-6	-4	-1	3661
CCNC(=O)CN(c1ccc(CC)cc1)S(C)(=O)=O	0	-2	?	23318*
COC(C(=O)Nc1ccnn1C1CCN(Cc2nccs2)CC1)c1ccccc1 (stereo not drawn)	-5	2	1	5792
COc1ccc(-n2cccc2C=O)cc1OC	-2	-2	?	22117*
c1cnc2ccc(-n3ccnc3)cc2c1	-2	-2	0	6059
Cc1cc(=O)oc2cc(N3C(=O)CC(Cc4ccccc4)C3=O)ccc12 (stereo not drawn)	-5	-4	0	4179
Cc1nc(-n2ncc(C#N)c2N)c2c3c(sc2n1)CCC3	1	1	0	22751*
O=C(O)C1C(c2ccccc2)C(C(=O)OCc2ccco2)C1c1ccccc1 (stereo not drawn)	-1	-1	-1	23151*
O=C(CCCN1C(=O)c2cccc3cccc(c23)C1=O)Nc1ccon1	-9	-3	-1	4249
COc1ccc(N2CC(NC(=O)c3ccc4ccccc4c3)CC2=O)cc1OC (stereo not drawn)	-4	-2	-1	5509
Cc1ccc(CNC(=O)CN2C(=O)COc3ccc(C)cc32)cc1	1	-4	1	19416*
CC(=O)Nc1c2c(nn1-c1cccc(Cl)c1)CS(=O)(=O)C2	8	12	4	5597
CN(CCCNC(=O)C1CCC(=O)N1Cc1ccccc1Cl)c1ccccc1 (stereo not drawn)	1	-1	1	16389*
SMILES	BoNT F protease	Anthrax LF prot	BoNT-A LC inh2	Bead autofluor
COc1ccc(-n2cnnc2SCC(=O)N2CCN(c3ccccc3)CC2)cc1	1	-4	-1	2457
COc1cccc(/C=C/c2ccc3cccc(O)c3n2)c1OC	?	-9	2	3734
COc1cc(C2=NOC(C(=O)Nc3ccc(C)cc3)C2)cc(OC)c1OC (stereo not drawn)	1	-2	2	19324*
Cc1cc(NC(=O)CCCn2ccc([N+](=O)[O-])n2)n(Cc2ccc(F)cc2)n1	-7	-6	-2	6037
CCC1(CC)NC(=O)N(CC(=O)OCC(=O)Nc2ccc(OC(F)(F)F)cc2)C1=O	5	0	4	6216
C=CCSc1nc(N)c(C#N)c(-c2ccccc2)c1C#N	5	-2	4	21076*
O=C1CC(N2CCc3ccccc32)C(=O)N1c1ccc(F)cc1 (stereo not drawn)	-11	-7	-1	4329
Nc1nc[nH]c(=O)c1N=Cc1ccccc1	0	2	0	4935
O=C(Nc1c(C(=O)Nc2cccc(F)c2)oc2ccccc12)c1ccc2c(c1)OCO2	-8	-5	0	8437
CN(Cc1ccc(C(C)(C)C)cc1)C(=O)Cc1ccc(S(=O)(=O)N2CCOCC2)s1	2	-11	-1	9559
CCn1c(SCC(=O)Nc2ccc(C(C)=O)cc2)nc2nc3c(cc2c1=O)CCCC3	1	-5	?	23239*
CCOC(=O)CCS(=O)(=O)c1nc(-c2ccccc2)cc(C(F)(F)F)n1	0	-2	-1	2373
COc1ccc(-c2ncccc2O)cc1	-7	0	0	2533
N#CC1=C(N)Oc2c(c(=O)oc3ccccc23)C1c1ccncc1 (stereo not drawn)	-3	-4	0	5900
O=C(Nc1c(F)cc(F)cc1Br)C1CCCO1 (stereo not drawn)	-8	-2	-5	25313*
CC(C)(C)NC(=O)COc1ccc(-c2ccccc2)cc1	-6	-5	-3	17169*
CCOCCCNC(=O)c1ccc2c(=O)n(CCCOCC)c(=S)[nH]c2c1	-2	-2	-2	4089
CCN(c1ccccc1)S(=O)(=O)c1ccc(C(=O)N2CCN(c3ccccc3)CC2)cc1	-2	-8	0	3809
NC(=O)C1CCN(C(=O)C(=O)c2cn(CC(=O)N3CCCCCC3)c3ccccc23)CC1	17	39*	39*	7217
COC(=O)c1ccccc1NC(=O)CSc1nnc(C(C)NC(=O)c2ccc(Cl)cc2Cl)n1C (stereo not drawn)	0	-5	-2	22829*
CCc1nc(NCc2cccnc2)c2oc3ccccc3c2n1	0	-1	2	16165*
CCOC(=O)N1CCN(CC(=O)N2c3ccccc3CC2C)CC1 (stereo not drawn)	-3	0	-3	25433*
O=C(NCc1cccs1)c1nc2c(nnn2Cc2ccc(F)cc2)c(=O)[nH]1	0	-2	0	16259*
CC[C@@]1(C(=O)OC)N[C@H](CN(C)S(=O)(=O)c2ccc(F)cc2)[C@@H]2C(=O)N(C)C(=O)[C@@H]21	-4	-6	-1	3677
Cc1ccc(CSc2nnc(SCC(=O)N/N=C/C=C/c3ccccc3[N+](=O)[O-])s2)cc1	-2	-1	-1	1917
Cc1cc(NC(=O)CN2C(=O)NC3(CCCCC3C)C2=O)no1 (stereo not drawn)	-4	-1	0	2449
O=C(Cc1noc2ccccc12)Nc1ccc2ccccc2c1	-1	-3	1	21952*
O=c1ccc(S(=O)(=O)N2CCCC2)cn1Cc1nc(-c2ccc(F)cc2)no1	-373	-56	-213	57271*
CCCOc1ccc(-c2nnn(CC(=O)N3CCCCC3)n2)cc1	-8	2	0	4558
O=C(Oc1cccc(N2C(=O)CCC2=O)c1)C1CC(=O)N(c2ccc(Br)cc2)C1 (stereo not drawn)	-7	5	2	6539

High-throughput results (PubChem BioAssay)
